For 28 compounds, Potency results are on record in PubChem BioAssay AID1347416 (National Center for Advancing Translational Sciences (NCATS), 2020).

The campaign covered roughly 4,100 compounds. About 1,600 (39%) were called active. Inconclusive results (about 25%) are left out. Calls come from the whole dose curve; as a rule, active = well fitted inhibition curve with a large enough effect; inconclusive = small, poorly fitted or top-dose-only effect; inactive = no such curve, though single readings can be large or run the other way. The list shows a part of the results.
Potency is the fitted concentration of half-maximal effect.

The experiment can be described thus: qHTS Validation assay for Inhibitors of Plasmodium falciparum Dd2 growth in vitro. Note: nearly all actives have a fitted effect of over 70% in size. To be noted: P. falciparum Dd2 in RBCs, SYBR Green growth, 72 h; series mostly up to 28.7 µM. In a few lines:
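P. falciparum Dd2-infected red blood cells (2.5% hematocrit, 0.3% parasitemia) grown 72 h at 37 °C under 5% O2 with compounds in a titration, 29 uM to 0.5 nM final. Growth read as SYBR Green-1 fluorescence after ~16 h lysis; artesunate 300 nM as positive control.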
On the technique in general: qHTS replaces the single test concentration by a dilution series.
Turning to `Cc1cc(C)cc(C(=O)NC2CCN(c3cc(-c4ccc(F)cc4)[nH]n3)C2)c1` (stereo not drawn), the Potency entry was “inactive”.

Turning to `Nc1nc(-c2ccccn2)nc(N)c1Cc1ccc(Cl)cc1Cl`, the Potency is 7.5 µM (active).

In the case of `O=C(NCCc1c[nH]c2ccccc12)c1cncc(Br)c1`, the Potency entry is “inactive”. With `O=C(CCc1cc2ccccc2[nH]c1=O)N1CCCCC1` the entry was “inactive”; with `C/C(=N\NC(=O)c1ccccc1OCc1ccc(F)cc1)c1ccccn1`, 4.73 µM (active); with `N#Cc1c2c(c(NCc3ccco3)n3c1nc1ccccc13)CCC2`, 2.37 µM (active). With `CN1CCN(c2nc(Nc3ccc(O)cc3)nc3ccccc23)CC1` the figure was 4.22 µM (active); with `COc1cccc(S(=O)(=O)N2CCC3(CC2)C(OC)C(=O)N3c2cccc(F)c2)c1` (stereo not drawn), “inactive”. With `Oc1cc(NCc2ccccc2)cc2cccnc12` the figure was 2.99 µM (active). For the compound `Cc1cc(Nc2sc(C(=O)c3ccc(F)cc3)c(N)c2C(=O)Nc2ccc(F)cc2)ccc1Cl`, the Potency is 0.75 µM (active).

Turning to `Cc1cc(N2CCN(C3CCCCC3)CC2)nc2cccc(O)c12`, the Potency was 5.31 µM (active). The figure for `COc1ccc(NC(=O)c2ccc(Cl)c(S(=O)(=O)N3CCc4ccccc4C3)c2)cn1` is 7.5 µM (active).

As for `COc1cccc(CNC(=O)Cn2c(SCC(=O)Nc3ccc(F)cc3)nc3ccccc32)c1`, the Potency entry is “inactive”. The figure for `O=C(Nc1nccs1)C1c2ccccc2C(=O)N(C2CCCC2)C12CCCC2` (stereo not drawn) is 4.22 µM (active); for `CNC(=O)[C@@H]1C[C@@H](n2cc(CN(C)C(=O)c3cc(F)ccc3Cl)nn2)CN1` it is “inactive”.

With `CCOc1ccc(-n2c(SCC(N)=O)nc3sc4c(c3c2=O)CCN(C)C4)cc1`, the Potency was 15 µM (active). For `CCC(=O)N1c2ccccc2CC1C(=O)NCCc1ccccc1OC` (stereo not drawn), the Potency result is “inactive”. The figure for `Fc1ccc(N2CCN(Cc3cccn3-c3nnc(N4CCN(C5CCCCC5)CC4)s3)CC2)cc1` is 11.9 µM (active). The entry for `CCOC(=O)C1=C(O)/C(=C/c2cc(C)n(-c3ccccc3)c2C)N=C1C` is “inactive”; for `NC(=O)CN1C(=O)CO[C@H]2CN(Cc3ccc4c(c3)OCO4)C[C@H]21` it is “inactive”. The figure for `CCOC(=O)c1ccc(NC2=CC(c3ccc(O)c(OCC)c3)N(c3ccc(C(=O)OCC)cc3)C2=O)cc1` (stereo not drawn) is 3.35 µM (active); for `COc1ccc(C2C=C(c3ccccc3)Nc3nc(NS(=O)(=O)c4ccccc4)nn32)cc1` (stereo not drawn) it is “inactive”. Turning to `Cc1ccc2c(c1)COc1c3ccc(C(=O)O)cc3nn1-2`, the Potency result was “inactive”. In the case of `Cc1occc1C(=O)N1CCN(C(c2ccccc2)c2ccccc2)CC1`, the Potency is 10.6 µM (active).

`CCOC(=O)c1ccc2c(c1)N(C(CC)C(=O)Nc1ccccc1OC)C(=O)c1ccccc1S2` (stereo not drawn): the Potency is 9.44 µM (active). With `Cc1ccccc1-n1c(SCC(=O)Nc2ccc(Cl)cc2Cl)nc(O)cc1=O`, the Potency entry is “inactive”. In the case of `CC(=O)Nc1nc2ccccc2n1Cc1ccc(Cl)cc1`, the Potency is 8.41 µM (active). With `CCC(=O)N(C1CCOCC1)C1CCN(Cc2cccc(Cl)c2)CC1` the entry was “inactive”.
